Screens from PubChem.
The list is not random: actives were taken first. Their share in the collection is about 19%.
TGFb inhibitor = TGF-b pathway inhibition | HepG2 CAGA-GFP TGF-b/SMAD3 reporter, GFP fluorescence, 18 h; TGF-beta stimulated, 500 pg/mL final | Potency, µM (highest dose often 46.1 µM), for the others: at the top dose activity, negative = inhibition, most hits filed as inhibitors | actives 1.2% (n = 410,000) | AID 588855; also: potency is read from the fitted curve at half-maximal effect; % is scaled to controls: 0 for no effect and ±100 for the full control effect; nearly all actives have a fitted effect of over 65% in size
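First, reporter cells (HEPG2 CAGA-GFP) rested 2 h at 37 degrees C. Next, compounds were pinned in and TGF-beta added to 500 pg/mL final. After 18 h, GFP was imaged per cell and summed per well.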
IL1B secr inh = blocks inflammasome-driven IL-1 beta release. AID 743279. actives 4.7% (n = 360,000). activity change, % at 57.5 µM. THP-1 LPS/ATP IL-1B secretion, AlphaLISA, 16 h; stronger effect = lower value; in the data active = activity change below about -50%; inconclusive = mostly about -30% to -49%; also: % is scaled to controls: 0 for no effect and ±100 for the full control effect
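THP-1 cells pretreated 1 hr with compounds (up to 57.5 uM final), then stimulated with LPS (250 ng/mL final) plus ATP (1.25 mM final); secreted IL-1B measured by AlphaLISA after 16 hr, decreased signal indicating inhibition.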
ASM inhibitor = human S-ASM enzyme inhibition | placental ASM, HMU-PC fluorogenic substrate, 60 min | Potency, µM (highest dose often 57.5 µM), without a hit: at the highest dose activity change, negative = inhibition, most hits filed as inhibitors | actives 0.006% (n = 340,000) | AID 504937; also: potency is read from the fitted curve at half-maximal effect
Target sequence (P17405 47-631 limits assumed): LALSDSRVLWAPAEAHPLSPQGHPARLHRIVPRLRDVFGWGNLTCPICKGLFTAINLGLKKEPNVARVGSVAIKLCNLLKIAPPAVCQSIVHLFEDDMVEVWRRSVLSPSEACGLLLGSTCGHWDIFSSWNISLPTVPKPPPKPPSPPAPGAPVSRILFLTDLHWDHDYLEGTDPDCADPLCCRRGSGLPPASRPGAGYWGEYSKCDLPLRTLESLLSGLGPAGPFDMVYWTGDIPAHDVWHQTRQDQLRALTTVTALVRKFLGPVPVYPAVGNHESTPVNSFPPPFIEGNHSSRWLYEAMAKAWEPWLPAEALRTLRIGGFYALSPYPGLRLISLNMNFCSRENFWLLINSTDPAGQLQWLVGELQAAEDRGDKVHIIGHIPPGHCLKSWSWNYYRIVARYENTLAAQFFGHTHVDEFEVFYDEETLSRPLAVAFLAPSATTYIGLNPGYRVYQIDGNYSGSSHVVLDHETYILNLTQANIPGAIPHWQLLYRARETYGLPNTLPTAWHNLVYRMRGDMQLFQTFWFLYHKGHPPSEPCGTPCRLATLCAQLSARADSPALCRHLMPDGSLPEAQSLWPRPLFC
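Human placenta-derived ASM preincubated with compound 10 min at room temperature, then reacted with 9 uM (final) fluorogenic HMU-PC substrate for 60 min at 37 C. Stop solution raises pH to 10; fluorescence read at Ex 386/Em 447 nm.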
HepG2 viability = counter-screen for TGF-b inhibitors: cytotoxicity in HepG2 cells | HepG2 CAGA-GFP viability, ATP luminescence, 18 h | Potency, µM (series often up to 46.1 µM), for the others: at the top dose activity change, negative = cytotoxicity, usual class: cytotoxic | actives 0.76% (n = 410,000); also: potency is read from the fitted curve at half-maximal effect
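HepG2 CAGA-GFP cells (1000/well, DMEM with 1% FBS) received compound, then TGF-beta at 500 pg/mL final, and were incubated 18 hours at 37 degrees C. Viability was read by CellTiter-Glo luminescence. Media-only wells were set as complete cell-killing and DMSO as no toxicity.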
DT40 TDP1 no CPT = qHTS for Inhibitors of human tyrosyl-DNA phosphodiesterase 1 (TDP1): qHTS in cells in absence of CPT; actives 15% (n = 420,000); DT40 Tdp1-/- hTDP1 cells, no CPT, ATP luminescence, 48 h; Potency, µM (top dose mostly 46.2 µM), for the others: at the highest dose activity change, negative = growth inhibition, most hits filed as inhibitors; also: potency is read from the fitted curve at half-maximal effect; % is scaled to controls: 0 for no effect and ±100 for the full control effect; nearly all actives have a fitted effect of over 55% in size
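Chicken DT40 Tdp1-/- cells stably complemented with human TDP1 were seeded at 400 cells/well with DMSO in place of 20 nM camptothecin. After compound pinning, cells grew at least 48 hr at 37 °C; viability read by CellTiter-Glo luminescence.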
TDP1 cell CPT = DT40-hTDP1 cell growth loss with CPT; actives 12% (n = 420,000); chicken DT40 Tdp1-/-;hTDP1 cells + 20 nM CPT, ATP luminescence, 48 h; AID 686979; Potency, µM (highest dose often 46.2 µM), for the others: at the highest dose activity change, negative = growth inhibition, hits mostly inhibitors; also: potency is read from the fitted curve at half-maximal effect; % is scaled to controls: 0 for no effect and ±100 for the full control effect; nearly all actives have a fitted effect of over 55% in size
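Chicken DT40 Tdp1-/- cells complemented with human TDP1, 400 cells/well, exposed to compounds plus 20 nM camptothecin for at least 48 h at 37 C; viability read as ATP content by CellTiter-Glo luminescence.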
An asterisk follows results filed as active; i = inactive; ? = inconclusive; nt = not tested or not shown. Unless noted, calls follow the shape of the dose curve; as a rule, active = well fitted curve in the direction sought with a large enough effect; inconclusive = small, poorly fitted or top-dose-only effect, or another doubt; inactive = no such curve, though single readings can be large; an effect the other way counts as inactive or inconclusive.

SMILES	TGFb inhibitor	IL1B secr inh	ASM inhibitor	HepG2 viability	DT40 TDP1 no CPT	TDP1 cell CPT
COc1ccc(NC(=O)C2(C)CCN2C(=O)c2ccccc2CCc2ccccc2)cc1OC (centres undefined)	16.5%	-1.2	nt	-0.9%	9.2µM*	14.6µM*
C[C@H](CO)N1C[C@H](C)[C@@H](CN(C)CC2CCCCC2)Oc2ccc(NC(=O)CCN3CCOCC3)cc2C1=O	-2.3%	-2.9	5.2%	7.2%	-12.2%	-27.2%
Cc1ccccc1N1CCN(S(=O)(=O)c2cccs2)CC1	-5.3%	-54.0*	-5.1%	-11.9%	-0.9%	-10.5%
CCOc1ccc(N(CC)S(=O)(=O)N2CCCC(C(=O)NCc3ccccc3Cl)C2)cc1 (centres undefined)	?	nt	nt	-16.6%	20.6µM*	20.6µM*
CC1(C(=O)Nc2ccc3c(c2)OCCO3)CSCC(=O)N1CCCn1ccnc1 (centres undefined)	nt	-15.4	nt	nt	-20.8%	-94.0%
N#Cc1ccc(NC(=O)Nc2cccc(C#N)c2)cc1	?	-10.9	-6.2%	-48.0%	6.51µM*	6.51µM*
Cc1cccc(C)c1C(O)c1ncc(-c2cccc(C(F)(F)F)c2)[nH]1 (centres undefined)	-3.5%	-26.4	nt	-40.8%	?	?
COc1ccc(C(C)=O)cc1CN1C(=O)C(C)ON=C1c1cccc(C(F)(F)F)c1 (centres undefined)	-18.8%	-22.5	nt	0.7%	16.4µM*	?
COc1ccc(Cl)cc1NC(=O)c1noc2c1CCCC2	10.2%	12.0	-0.5%	-9.5%	-3.4%	-11.4%
COc1cc(NC(=O)CCCc2c[nH]c3ccccc23)cc(OC)c1	-15.7%	-9.3	2.0%	-31.0%	?	?
FC(F)C(F)(F)c1cc(-c2ccc(Cl)cc2)n[nH]1	?	nt	-6.1%	-130.6%	18.4µM*	18.4µM*
Cc1ccc(-c2noc(CN(C3CCCCC3)S(=O)(=O)c3ccc(F)cc3)n2)cc1	-18.6%	nt	nt	-15.6%	18.4µM*	?
Cc1ccc(CNC(=O)c2c(-c3ccccc3Cl)noc2C)o1	-13.0%	nt	nt	-0.7%	?	?
CCCCN1C[C@H](C)[C@@H](CC(=O)Nc2ccccc2)C1=O	0.3%	-6.1	nt	9.7%	-20.7%	-1.7%
CCCCCNC(=O)C(c1cccc2ccccc12)n1c(=O)c(-c2ccccc2)nc2ccccc21 (centres undefined)	nt	0.0	nt	nt	14.6µM*	13µM*
COc1ccc(C(=O)c2ccc(Br)cc2)cc1	1.6%	-18.1	9.5%	6.7%	-17.0%	-3.9%
COc1cccc(C(=O)Nc2ccc(NC(=O)Cc3ccccc3)cc2)c1	-7.4%	1.5	3.5%	-2.7%	?	1.7%
CC(C)Nc1nc2ccccc2c(=O)[nH]1	-14.2%	23.8	2.3%	-4.4%	?	16.4µM*
COc1ccccc1-c1cc2nc(C)c(CCC(=O)NCc3cccc(Cl)c3)c(C)n2n1	?	nt	nt	-19.2%	18.4µM*	?
CCOC(=O)/C(C#N)=C/c1cc2ccccc2nc1Cl	5.6%	56.3	-2.1%	-19.6%	3.98µM*	2.82µM*
O=C(O)CSc1cccc[n+]1[O-]	9.9%	-14.0	-0.7%	1.0%	?	-4.2%
CC(C)CN(C(=O)CSc1nc(N)cc(N)n1)C1CCS(=O)(=O)C1 (centres undefined)	-3.2%	15.4	5.5%	3.3%	-9.8%	23.5%
COc1ccccc1N1C(=O)CC(Sc2nc(C)cc(C)n2)C1=O (centres undefined)	-1.4%	19.1	1.5%	0.8%	0.0%	-6.2%
N#Cc1ccc(C(=O)Nc2nnc(-c3cccs3)o2)cc1	-9.0%	34.1	0.3%	-20.0%	7.31µM*	5.17µM*
CN1CCN(c2nc(-c3cccnc3)nc3ccccc23)CC1	6.9%	?	197.4%	-31.3%	-23.0%	2.4%
SMILES	TGFb inhibitor	IL1B secr inh	ASM inhibitor	HepG2 viability	DT40 TDP1 no CPT	TDP1 cell CPT
Cc1nc(SCC(=O)NCC2CCCO2)c2cc(-c3ccccc3)sc2n1 (centres undefined)	-18.4%	-3.2	-1.7%	-27.3%	?	?
Cc1ccc(C)c(N(C(=O)Cc2cccs2)C(C(=O)NC2CCCC2)c2ccc(C)o2)c1 (centres undefined)	-11.3%	4.5	-0.8%	-2.7%	13µM*	23.1µM*
CCOP(=O)(OCC)c1nc(-c2ccccc2)oc1N1CCCCC1	3.0%	-1.8	6.1%	-3.5%	16.4µM*	20.6µM*
Cc1ccc(NCCCn2cnc(C(=O)Nc3ccc(C)c(C)c3)n2)cc1C	-8.3%	-6.2	-1.9%	1.9%	-24.8%	-26.3%
Cn1cccc1/C=N/NC(=O)c1cc2ccccc2cc1O	?	73.5	-0.4%	-28.6%	20.6µM*	-26.5%
COc1cccc(N/C(SCc2cccc([N+](=O)[O-])c2)=C(/C#N)C(=O)NCc2cccs2)c1	6.1%	-55.3*	-2.1%	6.8%	16.4µM*	?
OC(c1cccc(CN2CCCCC2)c1)c1ncc(-c2cccc(C(F)(F)F)c2)[nH]1 (centres undefined)	-27.9%	-9.6	nt	-36.9%	20.6µM*	14.6µM*
CCN(CC)S(=O)(=O)c1ccc(-c2nnc(SCC(N)=O)n2CC)cc1	5.3%	11.2	7.8%	3.9%	-0.3%	2.4%
